The record followed here is PubChem BioAssay (NCATS).

Assay [1] is described as follows: qHTS for Inhibitors of the Functional Ribonucleoprotein Complex (vRNP) of Lassa (LASV) Arenavirus: LASV Primary Screen - GLuc reporter signal (AID 1347082; calls by dose curve; tested in HEK293 reporter line; note: nearly all actives have a fitted effect of over 60% in size; note: potency is the fitted concentration of half-maximal effect; for activity change, negative = inhibition: % is set by controls: 0 for no effect and ±100 for the full control effect). A general note: Quantitative high-throughput screening tests each substance at several concentrations.
Assay [2] can be described thus: qHTS for Inhibitors of the Functional Ribonucleoprotein Complex (vRNP) of Lassa (LASV) Arenavirus: Viability assay - alamar blue signal for LASV Primary Screen (AID 1347083; calls by dose curve; tested in HEK293 reporter line; note: nearly all actives have a fitted effect of over 80% in size; note: potency is the fitted concentration of half-maximal effect).
A short description of assay [3]: qHTS for Inhibitors of the Functional Ribonucleoprotein Complex (vRNP) of Lymphocytic Choriomeningitis Arenaviruses (LCMV): Viability assay - alamar blue signal for LCMV Primary Screen (AID 1347085; calls by dose curve; tested in HEK293 reporter line; note: nearly all actives have a fitted effect of over 80% in size; note: potency is the fitted concentration of half-maximal effect).
In assay [4] the target is Nucleoprotein (Lymphocytic choriomeningitis virus (strain Armstrong)) (UniProt P09992). Nature of the assay: qHTS for Inhibitors of the Functional Ribonucleoprotein Complex (vRNP) of Lymphocytic Choriomeningitis Arenaviruses (LCMV): LCMV Primary Screen - GLuc reporter signal (AID 1347086). For activity change, negative = inhibition: % is set by controls: 0 for no effect and ±100 for the full control effect. Note: nearly all actives have a fitted effect of over 70% in size. Note: potency is the fitted concentration of half-maximal effect.
Chain of Nucleoprotein (Lymphocytic choriomeningitis virus (strain Armstrong)) (P09992 whole entry, looked up): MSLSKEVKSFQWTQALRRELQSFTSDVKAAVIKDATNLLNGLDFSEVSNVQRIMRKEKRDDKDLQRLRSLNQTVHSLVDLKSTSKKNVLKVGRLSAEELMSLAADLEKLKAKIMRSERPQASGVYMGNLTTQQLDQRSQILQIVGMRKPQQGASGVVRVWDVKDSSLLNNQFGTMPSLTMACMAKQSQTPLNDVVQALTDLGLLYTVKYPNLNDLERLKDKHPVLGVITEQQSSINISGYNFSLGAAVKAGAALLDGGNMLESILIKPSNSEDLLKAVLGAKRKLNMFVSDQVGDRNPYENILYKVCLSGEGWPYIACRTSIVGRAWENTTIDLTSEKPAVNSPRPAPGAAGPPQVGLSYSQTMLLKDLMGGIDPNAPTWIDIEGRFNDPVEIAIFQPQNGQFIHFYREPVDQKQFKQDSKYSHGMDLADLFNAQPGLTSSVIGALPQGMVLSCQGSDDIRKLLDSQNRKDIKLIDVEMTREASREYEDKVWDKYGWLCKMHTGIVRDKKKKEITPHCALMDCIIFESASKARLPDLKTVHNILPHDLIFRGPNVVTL
Another assay has as its system CRL-7250. Nature of the assay: qHTS assay to identify novel small-molecules to repurpose for Merkel cell carcinoma treatment (AID 1296009; active = well fitted inhibition curve with a large enough effect; note: nearly all actives have a fitted effect of over 60% in size). The note with it: MCC and control cell lines, CellTiter-Glo viability, 72 h; series mostly up to 92 µM. Put shortly:
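After compound transfer in DMSO, plates were kept 72 hr at 37 degree celsius. Luminescent ATP signal from CellTiter-Glo served as viability measure, normalized against DMSO and no-cell controls.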

Assay [5] is described as follows: Cytotoxicity counterscreen for inhibitors of SARS-CoV-2 cell entry (AID 1645845). Note: nearly all actives have a fitted effect of over 50% in size. Note: potency is the fitted concentration of half-maximal effect. Summed up: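 48 h compound treatment (after 1 h preincubation), HEK293-ACE2 cells, 37 C/5% CO2; ATP luminescence endpoint; normalized to cell wells and media blanks.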
The nature of assay [6]: qHTS profiling of the MIPE4 collection as inhibitors of Plasmodium falciparum (3D7) proliferation (AID 743344; call rule not given here;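 note: scaled between DMSO vehicle wells and 0.29 µM artemisinin as full inhibition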). The note with it: P. falciparum 3D7 in erythrocytes, SYBR Green DNA fluorescence, 72 h; at 28.5 µM (top of the series) unless noted. Summed up:
(§1)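 Erythrocytes infected with P. falciparum (0.3% parasitemia, 2.5% hematocrit) incubated with compounds 72 h at 37 C, 5% CO2. Lysis with saponin/Triton buffer containing SYBR Green I, overnight at room temperature in the dark; DNA fluorescence (485/535 nm) normalised to 0.29 uM artemisinin and DMSO.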

The nature of assay [7]: qHTS profiling of the MIPE4 collection as inhibitors of Plasmodium falciparum (DD2) proliferation (AID 743345; call rule not given here). As to conditions: P. falciparum Dd2 in erythrocytes, SYBR Green DNA, 72 h; at 28.5 µM (top of the series) unless noted. Put shortly:
as §1

The nature of assay [8]: qHTS profiling of the MIPE4 collection as inhibitors of Plasmodium falciparum (DD2) proliferation (Rep 2) (AID 743346; call rule not given here). The note with it: P. falciparum Dd2 in erythrocytes, SYBR Green DNA, 72 h; at 28.5 µM (top of the series) unless noted. Summed up:
as §1

A short description of assay [9]: Primary qHTS for Huh7 cytotoxicity: counterscreen for inhibitors of MERS-S pseudotyped particle cell entry (AID 1479147). The note with it: outcome: dose series up to 57.1 µM unless noted.
The nature of assay [10]: Primary qHTS for inhibitors of MERS-S pseudo-typed particle cell entry (AID 1479149). For activity change, negative = inhibition: % is set by controls: 0 for no effect and ±100 for the full control effect. Note: nearly all actives have a fitted effect of over 60% in size.
The nature of assay [11]: Primary qHTS for Vero E6 cytotoxicity: counterscreen for inhibitors of SARS-S pseudo-typed particle cell entry (AID 1479150). As to conditions: outcome: dose series up to 57.1 µM unless noted.
Assay [12] in a line: Primary qHTS to identify inhibitors of SARS-CoV-2 cell entry (AID 1645846). Note: nearly all actives have a fitted effect of over 45% in size. The note with it: activity change, negative = inhibition: at 57.1 µM (top of the series) unless noted. Put shortly:
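Inhibition of spike-mediated entry was scored in human ACE2-transfected Expi293F cells. Particles were MLV-pseudotyped with Wuhan-Hu-1 S carrying a 19-aa C-terminal deletion; signal was luciferase after two days, scaled between spike PP and fusion-protein-free PP.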

Assay [13] can be described thus: Confirmatory qHTS for VERO E6 Cytotoxicity Assay: Counterscreen for SARS-CoV-2 CPE Assay (AID 1508605). Note: % is set by controls: 0 for no effect and ±100 for the full control effect; nearly all actives have a fitted effect of over 60% in size.
The nature of assay [14]: Confirmatory qHTS for activators (rescue) of SARS-CoV-2 Cytopathic Effect (CPE) (AID 1508606). Note: nearly all actives have a fitted effect of over 70% in size. Note: potency is the fitted concentration of half-maximal effect.
Assay [15] can be described thus: qHTS profiling of the MIPE4 collection as inhibitors of Plasmodium falciparum (HB3) proliferation (AID 743347; call rule not given here;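 note: plate controls were DMSO vehicle wells for no effect and artemisinin wells for full effect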). The note with it: P. falciparum HB3 in erythrocytes, SYBR Green DNA, 72 h; at 28.5 µM (top of the series) unless noted. Put shortly:
as §1

The nature of assay [16]: Primary qHTS for inhibitors of SARS-S pseudo-typed particle cell entry (AID 1479145). For activity change, negative = inhibition: % is set by controls: 0 for no effect and ±100 for the full control effect. Note: nearly all actives have a fitted effect of over 45% in size.

Records with an inconclusive call do not appear. Calls of active or inactive are those of the source. Unless noted, calls come from the whole dose curve.

`CCNC(=O)Nc1ccc(Oc2ncnc(N)c2C=NOC)cc1Cl`: the Potency result (in assay [1]; in assay [2]; in [3]; in assay [4]; in the assay with CRL-7250) was “inactive” in each case.
As for `O=C(NNC(=O)c1ccc(CNS(=O)(=O)c2ccc(F)c(Cl)c2)cc1)c1ccccc1`, the Potency entry (in assay [1]; in assay [2]; in assay [3]; in assay [4]; in the assay with CRL-7250) was “inactive” each time.
For the compound `CC(=O)N[C@@H]1[C@H](O[C@@H]2c3ccc(c(Cl)c3)Oc3cc4cc(c3O[C@H]3O[C@H](CO)[C@@H](O)[C@H](O)[C@H]3NC(=O)CCCCCCCC(C)C)Oc3ccc(cc3Cl)C[C@H]3NC(=O)[C@H](N)c5ccc(O)c(c5)Oc5cc(O)cc(c5)[C@H](NC3=O)C(=O)N[C@H]4C(=O)N[C@H]3C(=O)N[C@@H]2C(=O)N[C@@H](C(=O)O)c2cc(O)cc(O[C@H]4O[C@H](CO)[C@@H](O)[C@H](O)[C@H]4O)c2-c2cc3ccc2O)O[C@H](CO)[C@@H](O)[C@@H]1O`, the Potency entry (in [1]; in assay [2]; in [3]; in assay [4]; with CRL-7250) was “inactive” each time.
Consider `O=C(O)[C@H](CC(=O)N1C[C@@H]2CCCC[C@H]2C1)Cc1ccccc1`, for which the Potency entry (in assay [1]; in assay [2]; in [3]; in assay [4]; with CRL-7250) was “inactive” throughout.
As for `C=CC[N+]1([C@H]2C[C@H]3[C@@H]4CC[C@H]5C[C@H](O)[C@@H](N6CCOCC6)C[C@]5(C)[C@@H]4CC[C@]3(C)[C@H]2OC(C)=O)CCCC1`, the Potency result (in assay [1]; in assay [2]; in assay [3]; in [4]; in the assay with CRL-7250) was “inactive” in each case.
Consider `COC(=O)N[C@H](C(=O)N1CCC[C@@H]1c1ncc(-c2ccc(-c3ccc(-c4cnc([C@@H]5CCCN5C(=O)[C@@H](NC(=O)OC)C(C)C)[nH]4)cc3)cc2)[nH]1)C(C)C`, for which the Potency entry (in assay [1]; in assay [2]; in assay [3]; in the assay with CRL-7250) was “inactive” in each case.
As for `Cc1ccc(Nc2cc(-c3cccc(N4C(=O)c5ccccc5C4=O)c3)ncn2)cc1NS(C)(=O)=O`, the Potency result (in assay [1]; in assay [2]; in assay [3]; in [4]; in the assay on CRL-7250) was “inactive” in each case. The Potency in assay [5] was 31.6 µM (active).
As for `COc1ccc(C2(C#N)CCC(C(=O)O)CC2)cc1OC1CCCC1` (stereo not given), in [6], the parasite growth, % of DMSO control was determined as 91.7%. In addition, the parasite growth remaining, % of DMSO control (lower = more inhibition) in assay [7] worked out at 101%. The compound further gave a parasite growth, % of control (lower = inhibition) in assay [8] of 88.4%. In addition, the Potency result in assay [1], in assay [2], in assay [3], in assay [4], in [10] and in assay [5] was “inactive” in each case. In addition, the Potency result (in assay [12]; in the assay on CRL-7250) was “inactive” in each case. For the same compound, the compound was classed as inactive in [9] and in [11]. Besides, in assay [12], the activity change, negative = inhibition is -18.7%.
For the compound `CC1=C(C(=O)Nc2cc3cn[nH]c3cc2F)C(c2ccc(C(F)(F)F)cc2)CC(=O)N1` (stereo not given), the Potency entry (in assay [1]; in assay [2]; in assay [3]; in assay [4]; in [5]; in the assay on CRL-7250) was “inactive” in each case. Also, the activity change, negative = inhibition in [12] was -23.5%.
On to `CNC(=O)c1ccc(-c2cnc3ncc(Cc4ccc5ncccc5c4)n3n2)cc1F`, for which the Potency entry (in assay [1]; in [2]; in assay [3]; in assay [4]; in assay [5]; in the assay with CRL-7250) was “inactive” throughout.
Regarding `CC(C(C)N1CC(=O)NC(=O)C1)N1CC(=O)NC(=O)C1` (stereo not given), the Potency result (in assay [1]; in assay [2]; in [3]; in assay [4]; in assay [5]; in the assay on CRL-7250) was “inactive” in each case. In addition, the activity change, negative = inhibition in [12] is -28.5%.
Regarding `CCOC(=O)c1c(CSc2ccccc2)n(C)c2cc(Br)c(O)c(CN(C)C)c12`, the Potency entry (in [1]; in assay [2]; in assay [3]; in [4]; in assay [13]; in the assay on CRL-7250) was “inactive” in each case. Also, the Potency in assay [14] is 11.2 µM (active).
For the compound `CN1c2cc(O)c(N=NC(N)=O)cc2CC1S(=O)(=O)O` (stereo not given), the parasite growth, % of DMSO control in [6] was 37.8%. Further, the parasite growth remaining, % of DMSO control (lower = more inhibition) in assay [7] is 64.1%. In assay [15], the growth, % of control worked out at 54.6%. For the same compound, the Potency result in assay [1], in assay [2], in assay [3], in [4], in assay [16] and in assay [10] was “inactive” throughout. Further, the Potency entry in the assay with CRL-7250 was “inactive”. Further, the compound was called inactive in assay [9] and in [11]. For the same compound, in assay [12], the activity change, negative = inhibition turned out to be 4.67%.
As to `O=C(c1cncc(Br)c1)N1CCC(N2CCCC2)CC1`, the Potency result in assay [1], in assay [2], in assay [3], in assay [4], in assay [5] and in assay [12] was “inactive” in each case. In addition, in the assay on CRL-7250, the Potency entry was “inactive”.
Take `COc1ccc2c(OCc3nnc4ccc(-c5ccccc5)nn34)ccnc2c1`: the Potency result (in assay [1]; in [2]; in assay [3]; in assay [4]; in [5]; in the assay on CRL-7250) was “inactive” each time. Further, the activity change, negative = inhibition in assay [12] was -13.2%.
Turning to `CC(Cc1ccc(O)c(O)c1)(NN)C(=O)O` (stereo not given), the Potency entry (in assay [1]; in [2]; in assay [3]; in assay [4]; in [5]; in the assay on CRL-7250) was “inactive” throughout. Also, the activity change, negative = inhibition in assay [12] is -34.1%.
Take `Cc1ccc(CN2CCNCC2)cc1NC(=O)CNc1ccc(F)c(F)c1`: the Potency result in assay [1], in [2], in assay [3], in [4], in assay [5] and in assay [12] was “inactive” in each case. For the same compound, the Potency result in the assay on CRL-7250 was “inactive”.
Regarding `COC1=C(OC)C(=O)C(CC=C(C)CCC=C(C)CCC=C(C)CCC=C(C)CCC=C(C)CCC=C(C)CCC=C(C)CCC=C(C)CCC=C(C)CCC=C(C)C)=C(C)C1=O`, the Potency entry (in assay [1]; in assay [2]; in assay [3]; in [4]; with CRL-7250) was “inactive” each time. The outcome in [16] was “inactive [at 5.34 µM]”; in assay [9], “inactive [at 5.34 µM]”; in [10] it was “inactive [at 5.34 µM]”; in assay [11], “inactive [at 5.34 µM]”; in [5], “inactive [at 5.25 µM]”; in [12], “inactive [at 5.25 µM]”.
Turning to `Cc1ccc(C2=Nc3ccc(Cl)cc3OC2)cc1`, the Potency entry (in assay [1]; in assay [2]; in assay [3]; in assay [4]; in [5]; in the assay on CRL-7250) was “inactive” each time.
With `CCCCCCCCCCCCc1ccc(S(=O)(=O)Nc2nncs2)cc1`, the Potency result in assay [1], in assay [2], in assay [3], in [4], in assay [13] and in assay [14] was “inactive” in each case. Also, the Potency result (in [5]; with CRL-7250) was “inactive” throughout. Moreover, the activity change, negative = inhibition in assay [12] is -14.7%.
In the case of `COC(=O)N1CCN(Cc2cccc(NC(=O)Nc3ccc(C)nc3)c2F)CC1`, the Potency entry (in assay [1]; in [2]; in [3]; in [4]; in [5]; with CRL-7250) was “inactive” in each case.
In the case of `COc1ccc([C@@H]2CNC(=O)C2)cc1OC1CCCC1`, the Potency result (in assay [1]; in assay [4]; in assay [5]; in the assay on CRL-7250) was “inactive” throughout. The figures for the Potency in [2] and in assay [3] were 2.73 µM (active) and 3.43 µM (active), respectively.
For the compound `CN1C(C(=O)Nc2ccccn2)=C(O)c2sc(Cl)cc2S1(=O)=O`, the Potency in assay [1] was 24.3 µM (active); in [2], 15.3 µM (active); in [3], 24.3 µM (active); in assay [4], 15.3 µM (active). Also, the Potency result (in [16]; in assay [10]; in assay [5]; in the assay on CRL-7250) was “inactive” each time. The compound was classed as inactive in [9] and in assay [11].
